Compound activity (PubChem BioAssay)
The full list was thinned out, with hits kept by preference.
Pf Dd2 growth: inhibitors of Plasmodium falciparum Dd2 growth; P. falciparum Dd2 growth, SYBR Green, 72 h; Potency, µM (top dose mostly 28.9 µM), inactives show at the highest dose activity, negative = inhibition, hits mostly inhibitors; 120,000 compounds, 4.3% hits; AID 1347417; active means well fitted inhibition curve with a large enough effect;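 further: plate controls were DMSO vehicle for no effect and reference drug for full effect; nearly all actives have a fitted effect of over 65% in size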
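Readout: SYBR Green fluorescence, 485 nm excitation, 535 nm emission, after ~16 h lysis at 37C. Before that, Dd2-infected red cells (2.5% hematocrit) grew 72 h with compound, 29 uM top final concentration.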
The depositor's hits bear a star; i = inactive; [ ] = remark or other dose. Potency means the concentration at half of the fitted maximal effect.

SMILES | Pf Dd2 growth
COc1ccc(-c2nc(C3CN(C(=O)NCc4ccccc4)C3)no2)cc1 | -25%
CCc1ccc(OCC2c3cc(OC)c(OC)cc3CCN2C(=O)c2ccc(S(=O)(=O)N3CCCC3)cc2)cc1 (configuration not stated) | 11µM*
Nc1c(C(=O)Nc2cccc(C(F)(F)F)c2)c2ccccn2c1C(=O)c1ccccc1 | i
Cc1nc2c(C(=O)NC(C)c3ccccc3)cnn2c(C)c1Cc1ccccc1 (configuration not stated) | 8.9µM*
COCC(=O)N1CC[C@]2(O)CCN(C(=O)c3ccc(C(C)=O)s3)C[C@@H]2C1 | -10%
COc1ccc(C(=O)NC2CCN(C(=O)N3CC4CC(C3)[C@H]3CCCC(=O)N3C4)CC2)c(OC)c1 (some centres not stated) | -27%
CCC1CCCCN1CCNC(=O)c1cc2c(s1)CN(C1CCCC1)C2 (configuration not stated) | 6.3µM*
CCOC(=O)c1c(NC(=O)c2ccccc2C)sc2c1CCCC2 | 2%
COc1ccccc1C(=O)NCc1ccc2c(c1)CCN2C(=O)c1cccc(C)c1 | i
O=C1NC2(CCN(Cc3ccncc3)CC2)Oc2ccccc21 | i
CCOC(=O)CCNC(=O)N1CCC(N2C(=O)C3(CCCC3)C2c2scnc2C)CC1 (configuration not stated) | -12%
Cc1cc(CN2CCN(c3cccc(C)c3C)CC2)cs1 | -20%
Cn1nccc1C(=O)NCC1Cn2cccc2CN1Cc1ccccc1 (configuration not stated) | -8%
Cn1ncc2c(N3CCN(c4cccc(Cl)c4)CC3)ncnc21 | 8%
Cc1cc(C)cc(-c2ccccc2CN)c1 | 13µM*
COc1ccc(CN2CCCC3(Cc4ccccc4CNC3=O)C2)c(OC)n1 (configuration not stated) | 5µM*
O=C(NCC1CN(C(=O)Cc2cccc(Cl)c2)CC12CN(c1ccccc1)C2)C1CC1 (configuration not stated) | 8.9µM*
O=C(NCCc1ccncc1)C1c2ccccc2C(=O)N(C2CCCCC2)C12CCCCC2 (configuration not stated) | 10µM*
COCC1CN(C)CC12CCN(Cc1cc(Br)ccc1F)CC2 (configuration not stated) | 3.5µM*
COCCC1(C(=O)O)CCCN(C(=O)c2cc(F)ccc2OC)C1 (configuration not stated) | -3%
CN1CC(=O)N(C2CCCCC2)Cc2c(NCc3cccs3)ncnc21 | -12%
COCCOc1ccc2c(n1)CCN(C(=O)c1cnccn1)C2 | i
Cc1ccc(N2C(=O)[C@@H]3C[C@@H](NC(=O)c4cccn4C)CCN3C2=O)cc1 | i
CCC(C)NC(=O)N1CCCN(S(=O)(=O)c2ccccc2)CCC(=O)NCC1 (configuration not stated) | 4%
COc1ccc(Cl)cc1C(=O)NCc1nnc2cc(-c3nc(C)no3)ccn12 | i
SMILES | Pf Dd2 growth
O=C(Cn1nnnc1CN1CCOCC1)N1CCN(c2ccc(Cl)cc2)CC1 | -13%
O=C(c1nc(-c2ccccc2)c2ccccn12)N1CCOCC1 | -27%[44.1 µM]
CCC(=O)N1CCc2cc(Br)cc(S(=O)(=O)N3CCN(c4ccccc4)CC3)c21 | -3%
Cc1nn2c(c1-c1ccnn1C(C)C)N(C(=O)c1ccc(F)cc1)CCC2 | 8%[44.1 µM]
CCOC(=O)C1CCN(C(=O)c2cc3sc(C)cc3n2C)CC1 | -4%
CC(=O)Nc1cccc(-c2nnc(SCC(=O)c3cc([N+](=O)[O-])ccc3Cl)o2)c1 | i
CCOc1ccc(CN2C(=O)c3ccccc3Sc3ccc(C(=O)NCCCN4CCOCC4)cc32)cc1 | i
CC(C)CCN1CCCC2(CC(c3cccc(C(F)(F)F)c3)=NO2)C1 (configuration not stated) | -12%
Cc1nc(-c2c3n(c(=O)n(Cc4ccc(C#N)cc4)c2=O)CCCCC3)no1 | 8%
O=C(N[C@@H]1CN(C2CCSCC2)C[C@H]1CO)c1cccnc1 | 42%
CN(CC(=O)N1CCC(CCOc2ccccc2F)C1)S(=O)(=O)c1cccs1 (configuration not stated) | -29%
COc1cccc(C2C(C(=O)Nc3ccc(C)cc3C)=C(C)Nc3nc4ccccc4n32)c1OC (configuration not stated) | -12%
COc1cccc2c1NC(=O)CC2C(=O)N1CCc2c(nc[nH]c2=O)C1 (configuration not stated) | -19%
Cn1c(Cn2cccn2)nnc1C1CC(NC(=O)CN2CCCCCCC2)C1 (configuration not stated) | -10%
CC1=NS(=O)(=O)N(C)C=C1C(=O)OCc1nc(-c2ccc(Cl)cc2)no1 | 12%
CCCCCOC(=O)c1ccc(Nc2nc(C(=O)OCC)nc3ccccc23)cc1 | 5%
O=C([C@@H]1C[C@H](Oc2cccnc2)CN1C(=O)c1n[nH]c2ccccc12)N1CCOCC1 | -6%
CCOc1ccccc1C1C(C(=O)Nc2ccccc2)=C(C)Nc2nc(-c3ccccc3)nn21 (configuration not stated) | -19%
COc1ccc(CCNC(=O)CCCN2C(=O)COc3ccc(C(C)=O)cc32)cc1OC | i
CC1=C[C@@H](CN2CCC(C(N)=O)CC2)[C@H](C(C)C)C[C@H]1Cc1nnc(-c2ccccc2F)o1 | i
CC(C)CNC(=O)N1C[C@@H](Oc2cccnc2)C[C@@H]1C(=O)N1CCOCC1 | 18%
CCNC(=O)N[C@@H]1C=C[C@@H](c2c(C)nn(-c3ccc(OC)cc3)c2C)C1 | 10µM*
O=C([C@@H]1C[C@H](Oc2cccnc2)CN1C(=O)c1ccc2ccccc2n1)N1CCOCC1 | i
Fc1ccc(CN2CCNc3cnc(-c4ccccc4)cc3C2)cc1F | i
CCCCNC(=O)C1c2ccccc2C(=O)N(CCOC)C12CCCCC2 (configuration not stated) | -13%
SMILES | Pf Dd2 growth
COC(=O)c1ccccc1NC(=O)CSc1nc(-c2ccccc2)cc(C(F)(F)F)n1 | 2.8µM*
Cc1cc(C(=O)N2CCCCCCNC(=O)[C@@H]3C[C@@H](c4nc(Cc5ccccc5)no4)C[C@@H]32)n(C)n1 | i
Cc1ccc(C)c(C(=O)c2c(N)c(-c3nc(-c4ccc5c(c4)OCO5)cs3)c3ccccn23)c1 | 8.9µM*
CS(=O)(=O)N1CCC(CC(=O)NCc2ccccc2)C1 (configuration not stated) | -14%
N#Cc1cccc(CN2CCOC[C@H]2c2ncc(-c3ccc(F)cc3)[nH]2)c1 | -10%[44.1 µM]
CN(C)c1ccc(CN2CCC3(CC2)C(=NC2CCCCC2)NC(=O)N3c2cccnc2)cc1 | 7%
CN(C)CC1(O)CCCN(Cc2ccc(-c3ccc(Cl)cc3)o2)C1 (configuration not stated) | -23%
O=C(C1CCCCC1)N1CC[C@H](c2nc3ccccc3s2)C1 | -26%[44.1 µM]
COc1cc(C2CC(=O)Nc3cc4c(cc32)OCCO4)cc(Br)c1OC (configuration not stated) | 1µM*
COc1ccc(C(C)NC(=O)CN2C(=O)NC3(CCC(C)CC3)C2=O)cc1 (configuration not stated) | i
CC(=O)N1CC[C@H](c2nc3ccc(C(F)(F)F)cc3[nH]2)C1 | 27%[44.1 µM]
Cc1cc(-n2c(SCc3ccccc3F)nc3[nH]ncc3c2=O)ccc1Cl | -27%
O=C(NCCOc1ccccc1)[C@@H]1C[C@@H](c2ccc(F)cc2)N([S+](=O)([O-])c2cccnc2)C1 | -22%
